From PubChem BioAssay
This is a sample that favours compounds with a hit; in the whole collection about 10% have one here.
INS promoter inh: TRM-6 insulin promoter activity inhibition | inhibition, % at 2 µM | TRM-6 cells (human fetal islet line), insulin promoter-eGFP reporter, imaging; reporter expression induced with tamoxifen | 130,000 compounds, 0.9% hits;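 active = inhibition above the mean plus 3 SD, with well images judged a real hit on visual review, cut at about 60% in these data, passing the limit was not always enough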
bCat KO growth: beta-catenin-lacking colon tumor cell growth suppression; AID 818; 140,000 compounds, 1.5% hits; viability, % at 10 µM; HCT116 beta-catenin knockout viability, CellTiter-Glo, 60 h; hits give low values;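 active = viability at or under a set limit, the compound median less 4 SD, cut at about 6% in these data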;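 also: 0% = Hyamine 1622 control at 20 µM and 100% = untreated cell control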
ROMK mod: modulates human ROMK potassium channel activity. B-score at 10 µM. AID 1918. P48048. 130,000 compounds, 2% hits. Tet-inducible ROMK, thallium flux fluorescence; actives lie on both sides;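 active = signal ratio slope over the read window, or its plate-corrected B-score, at least 3 SD from the plate mean, either direction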;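 also: B-score of the F/F0 ratio slope over 7 to 12 s after thallium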
Target sequence (P48048 whole entry, looked up): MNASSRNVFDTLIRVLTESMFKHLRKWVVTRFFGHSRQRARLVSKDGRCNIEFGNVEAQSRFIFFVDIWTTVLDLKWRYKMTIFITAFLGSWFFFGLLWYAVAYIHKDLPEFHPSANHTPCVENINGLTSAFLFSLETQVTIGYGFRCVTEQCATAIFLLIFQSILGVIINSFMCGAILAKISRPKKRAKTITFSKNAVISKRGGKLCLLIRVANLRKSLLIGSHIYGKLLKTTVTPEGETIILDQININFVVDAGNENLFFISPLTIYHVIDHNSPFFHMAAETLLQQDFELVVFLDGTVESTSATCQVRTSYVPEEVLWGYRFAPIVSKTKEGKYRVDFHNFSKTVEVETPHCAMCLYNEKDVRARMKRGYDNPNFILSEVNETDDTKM
p97 inhibitor: inhibitors of human p97 ATPase; P55072; recombinant p97 ATPase, Kinase-Glo ATP luminescence, 3 h; inhibition, % at 8 µM; 220,000 compounds, 0.42% hits; in the data active = inhibition above about 15%;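 also: 0% = DMSO vehicle and 100% = wells lacking enzyme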
L major viab: reduces viability of Leishmania major promastigotes; AID 1063; resazurin fluorescence viability; 200,000 compounds, 9% hits; inhibition, % at 10 µM; in the data active = inhibition above about 50%;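 also: promastigotes grown with compound for 44 hours at 28 °C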
PTEN del growth: growth suppressors of cells with PTEN tumor suppressor deletion; 140,000 compounds, 1.2% hits; HCT116 PTEN-null viability, CellTiter-Glo, 60 h; hits give low values; viability, % at 10 µM;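 active = viability at or below a set limit, 4 SD under the median of all tested compounds, cut at about 3.7% in these data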;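 also: PTEN knockout HCT116 line with beta catenin targeted HCT116 as companion control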
Numbers without * were called inactive; / = no result shown.

SMILES	INS promoter inh	bCat KO growth	ROMK mod	p97 inhibitor	L major viab	PTEN del growth
Cc1cc(Nc2cc(Cl)cc(Cl)c2)nc(N)n1	/	/	/	8.1	/	/
CC(NC(=O)/C(=C/c1ccc2c(c1)OCO2)NC(=O)c1cccc([N+](=O)[O-])c1)C(=O)O (centres undefined)	/	/	0.0363	6.7	1.3	/
CCN1CCN(C(=O)CSCc2nc(-c3ccc(OC)c(OC)c3)oc2C)CC1	/	101.2	/	0.3	-0.7	91.7
CCOc1nc(-c2ccc(Cl)cc2)nc2ccccc12	0.0	79.2	1.25	1.1	-0.8	81.9
COc1ccc(OC)c(S(=O)(=O)N2c3cc(F)ccc3CCC2C)c1 (centres undefined)	-54.7	66.2	/	1.4	100.3*	72.1
COc1cccc(CNC(=O)CN(c2cc(C)cc(C)c2)S(=O)(=O)c2c(C)noc2C)c1	/	97.7	/	-0.8	65.2*	87.7
O=C(CCc1ccccc1)NCC(=O)N/N=C/c1ccc(O)cc1O	/	/	/	3.9	/	/
Cn1c(CC(=O)Nc2ccccc2C(F)(F)F)c(Sc2ccccc2)c2ccccc21	-20.6	84.0	/	3.2	0.2	81.3
CCn1nnnc1SCC(=O)N1c2ccccc2CCc2ccccc21	8.3	87.0	/	3.0	53.3*	85.7
COC(=O)c1cc(NC(=O)Nc2cccc(Cl)c2)ccc1Cl	/	3.8*	/	0.5	71.4*	3.4*
C=CCc1cccc2cc(C(=O)Nc3cccc(C(=O)O)c3)c(=O)oc12	/	/	/	4.0	/	/
CC(Sc1nc2ccccc2n1C)C(=O)NC(c1ccccc1)c1ccccc1 (centres undefined)	-354.1	81.6	/	-10.2	99.8*	72.9
Cc1ccc(S(=O)(=O)N2CCN(CC(=O)NC3CCCc4ccccc43)CC2)cc1C (centres undefined)	-8.1	72.2	-1.69	-7.8	97.8*	81.2
COC(=O)[C@H](CC(C)C)NC(=O)Nc1ccc(S(N)(=O)=O)cc1	/	/	0.138	-5.8	/	/
CCOC(=O)C1(CCc2ccccc2)CCN(Cc2ccc(OC)cc2)CC1	/	/	-0.0367	-2.9	84.6*	/
O=C(NC(=S)NCCCN1CCOCC1)c1cccc2ccccc12	-33.3	/	0.209	2.3	78.4*	/
Cc1cc2c(c(=O)o1)C(c1cccs1)C(C#N)=C(N)O2 (centres undefined)	-29.6	96.6	-0.0871	0.7	61.5*	100.8
O=C(Nc1ccccc1F)C(=Cc1sc(N2CCOCC2)nc1-c1ccccc1)C(=O)Nc1ccccc1F	/	28.3	/	1.4	53.0*	15.9
CCN(CC)CCNC(=S)Nc1ccc2nc(N3CCCC3)cc(C)c2c1	27.3	/	-0.0906	-1.9	86.1*	/
O=C(N/N=C\c1ccc(-c2ccc([N+](=O)[O-])cc2)o1)c1ccc2c(c1)OCO2	3.2	97.7	/	5.9	-2.2	96.0
c1ccc(COc2ccc(OCCCNC3CCCC3)cc2)cc1	-71.4	52.0	/	0.3	100.2*	46.3
CCc1nnc(NC(=O)CSc2nnc(-c3ccoc3C)n2-c2ccc(C)cc2)s1	/	92.2	-0.223	1.3	-2.4	105.9
O=C(CN1CCc2ccccc21)NC(=O)NCc1ccccc1	38.9	/	-0.458	3.6	-3.5	/
Cc1cccnc1NC(=O)C1CCN(S(=O)(=O)c2c(C)noc2/C=C/c2ccco2)CC1	-30.8	50.3	0.00617	-3.7	4.8	63.1
O=C(CCSc1ccccn1)c1ccccc1	-22.2	/	0.0155	3.4	76.6*	/
SMILES	INS promoter inh	bCat KO growth	ROMK mod	p97 inhibitor	L major viab	PTEN del growth
Cc1[nH]c2c(ccc3cccnc32)c1C	/	/	/	8.2	/	/
Cc1ccc(CNS(=O)(=O)NCc2cccs2)cc1	76.9*	/	/	4.0	-4.5	/
COc1ccccc1OCCNC1CCCC1	-18.9	88.4	-0.886	3.8	-3.4	97.9
O=C(COC(=O)c1c2c(nc3ccccc13)CCCC2)c1cccs1	-13.6	83.3	/	4.2	24.6	84.0
O=C(C1=C[C@@H](c2ccccc2)C[C@@H](OCCCCO)O1)N1CCN(Cc2ccc3c(c2)OCO3)CC1	/	/	/	-4.0	3.3	/
Cc1ccc(C(=O)NCCCN2CCOCC2)cc1	-19.1	/	0.0739	6.6	8.5	/
CC(C)(C)NC(=O)Cn1c(=O)n(CC(=O)NC(C)(C)C)c2ccccc21	-12.8	/	0.0733	-1.0	-0.5	/
Cc1ccc(NS(=O)(=O)c2ccc(NC(=O)CN(c3cc([N+](=O)[O-])ccc3C)S(C)(=O)=O)cc2)c(C)c1	44.4	40.9	0.719	6.0	1.3	40.8
Cc1ccccc1CN(CC(=O)Nc1cccc([N+](=O)[O-])c1)S(=O)(=O)c1ccc(Cl)cc1	0.0	27.3	-0.984	-2.4	99.6*	34.2
N#Cc1c2c(c(NCCCN3CCOCC3)n3c1nc1ccccc13)CCC2	/	92.2	-0.0572	3.6	63.1*	89.1
O=c1c(S(=O)(=O)c2ccc(Cl)cc2)cn(Cc2ccccc2)c2ccc(F)cc12	-40.0	62.1	-0.556	-2.1	91.0*	59.6
CCC(=O)N1CCN(c2ccc(NC(=S)NC(=O)c3ccc(OC)c([N+](=O)[O-])c3)cc2)CC1	/	/	-0.114	8.2	53.5*	/
Cc1nn(-c2cc(N3CCNCC3)ccc2[N+](=O)[O-])c(=O)c2ccccc12	25.6	84.6	/	1.2	67.3*	102.5
CCCCOc1ccc(OCCCN2CCOCC2)cc1	-22.7	84.4	/	-6.2	99.8*	90.5
COc1cc(-n2c(=O)c3ccccc3n(Cc3ccccc3)c2=O)cc(OC)c1OC	28.6	100.9	/	-8.2	0.9	92.0
O=C(NNc1nc2cc3c(cc2s1)OCO3)c1ccc(F)cc1	0.0	92.0	-0.307	11.6	77.1*	93.3
Cc1cc(C)c(S(=O)(=O)Nc2cccc(/C=C/C(=O)O)c2)c(C)c1	20.7	99.9	/	3.1	30.1	106.9
COc1c(C)cc(C(=O)C2CCCN(C(=O)CCc3scnc3C)C2)cc1C (centres undefined)	/	/	-0.102	1.2	12.2	/
Cc1c(CCO)c(=O)[nH]n1C(=O)c1ccc(F)cc1	-66.7	98.7	/	-2.7	-3.5	92.4
Cc1ccc(-c2[nH]ncc2/C=C(\C#N)C(=O)NC2CCCCC2)cc1	/	72.3	-0.491	-3.8	34.7	73.2
O=C(N/N=C/c1ccc(-c2cccc([N+](=O)[O-])c2)o1)c1ccccc1O	16.7	/	0.264	-0.1	93.1*	/
CC(C)c1ccc(CNCc2ccccc2)cc1	33.3	84.6	/	2.0	79.9*	87.2
CC(C)NCCCCOc1ccc(Br)cc1Cl	/	/	-1.57	-0.2	99.4*	/
O=C(COC(=O)c1ccc[nH]c1=O)NC1CCCc2ccccc21 (centres undefined)	/	/	/	3.2	/	/
Cc1nc2cc(C(=O)OCC(=O)NC3CCS(=O)(=O)C3)ccc2n1-c1ccccc1 (centres undefined)	-23.1	82.9	-0.0568	3.2	-1.6	86.4
Cc1ccc(CNCc2cc3c(C(C)(C)C)nn(-c4ccccc4)c3[nH]c2=O)cc1	28.6	3.7*	-1.26	3.4	23.2	4.7
O=C(O)CCCC(=O)N1N=C(c2ccccc2)CC1c1cccs1 (centres undefined)	/	/	0.158	-5.5	/	/
Cc1nc(N2CCN(C(=O)c3ccc(Cl)cc3)CC2)c(C#N)c2c1COC(C)(C)C2	-238.1	65.8	-0.00945	-3.6	3.0	70.2
CCOc1ccccc1NC(=O)/C=C/c1ccccc1[N+](=O)[O-]	-35.1	93.9	-0.235	-0.1	77.5*	90.8
Cc1cc2nc(C3CCCN(C(=S)Nc4ccccc4C)C3)[nH]c2cc1C (centres undefined)	-43.3	101.4	/	-1.6	4.8	104.0
